Reference: PubChem BioAssay AID1159580 (chemical genetic matrix, 2015)
In all, about 5,500 compounds went through this assay and about 2,000 (36%) were called active. Roughly 18% stayed inconclusive and do not appear here. No stated cut-off is given here; in the data, active means normalized growth mostly below about 0.91 (no sharp cut-off); inconclusive means no clear call, values can overlap the other calls; inactive means mostly above about 0.92. The list shows a part of the results.

Test: chemical genetic growth profiling, strain panel (AID 1159580);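 further: tested at 20 µM; growth read once vehicle control cultures reached saturation at 30 °C; 1 = growth at the plate median or of vehicle wells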
Settings: growth OD
[1] = S. cerevisiae deletion strains, locus YAL013W, strain DEP1, stronger effect = lower value
[2] = S. cerevisiae deletion strains, locus YBR229C, strain ROT2, stronger effect = lower value
[3] = S. cerevisiae deletion strains, locus YDL101C, strain DUN1, stronger effect = lower value
[4] = S. cerevisiae deletion strains, locus YDR150W, strain NUM1, stronger effect = lower value
[5] = S. cerevisiae deletion strains, locus YEL061C, strain CIN8, stronger effect = lower value
[6] = S. cerevisiae deletion strains, locus YGR078C, strain PAC10, stronger effect = lower value
[7] = S. cerevisiae deletion strains, locus YGR229C, strain SMI1, stronger effect = lower value
[8] = S. cerevisiae deletion strains, locus YHR030C, strain SLT2, stronger effect = lower value
[9] = S. cerevisiae deletion strains, locus YJR043C, strain POL32, stronger effect = lower value
[10] = S. cerevisiae deletion strains, locus YJR075W, strain HOC1, stronger effect = lower value
[11] = S. cerevisiae deletion strains, locus YKL190W, strain CNB1, stronger effect = lower value
[12] = S. cerevisiae deletion strains, locus YLR039C, strain RIC1, stronger effect = lower value
[13] = S. cerevisiae deletion strains, locus YLR262C, strain YPT6, stronger effect = lower value
[14] = S. cerevisiae deletion strains, locus YMR263W, strain SAP30, stronger effect = lower value
[15] = S. cerevisiae deletion strains, locus YMR307W, strain GAS1, stronger effect = lower value
[16] = S. cerevisiae deletion strains, locus YNL128W, strain TEP1, stronger effect = lower value
[17] = S. cerevisiae deletion strains, locus YNL153C, strain GIM3, stronger effect = lower value
[18] = S. cerevisiae deletion strains, locus YNL322C, strain KRE1, stronger effect = lower value
[19] = S. cerevisiae deletion strains, locus YPL055C, strain LGE1, stronger effect = lower value
[20] = S. cerevisiae deletion strains, locus YPL241C, strain CIN2, stronger effect = lower value
[21] = S. cerevisiae strains, strain wild type, stronger effect = lower value
[22] = S. cerevisiae deletion strains, locus YHR087W, strain rtc3, stronger effect = lower value
[23] = S. cerevisiae deletion strains, locus YJL187C, strain SWE1, stronger effect = lower value
[24] = S. cerevisiae deletion strains, locus YLR058C, strain SHM2 (second series), stronger effect = lower value
[25] = S. cerevisiae deletion strains, locus YLR085C, strain ARP6, stronger effect = lower value
[26] = S. cerevisiae deletion strains, locus YML094W, strain GIM5, stronger effect = lower value
[27] = S. cerevisiae deletion strains, locus YMR219W, strain ESC1, stronger effect = lower value
[28] = S. cerevisiae deletion strains, locus YNL298W, strain CLA4 (second series), stronger effect = lower value
[29] = S. cerevisiae deletion strains, locus YNR030W, strain Alg12, stronger effect = lower value
[30] = S. cerevisiae deletion strains, locus YPR135W, strain CTF4, stronger effect = lower value

Measured: normalized growth

COC(=O)c1c(Cl)c(Cl)c(C(=O)OC)c(Cl)c1Cl
inactive: [1] 0.991 | S. cerevisiae deletion strains, locus YBR021W, strain FUR4, stronger effect = lower value 0.972 | [2] 1 | S. cerevisiae deletion strains, locus YCL029C, strain bik1, stronger effect = lower value 1.01 | S. cerevisiae deletion strains, locus YDL035C, strain GPR1, stronger effect = lower value 1.01 | S. cerevisiae deletion strains, locus YDL074C, strain BRE1, stronger effect = lower value 0.927 | [3] 0.978 | S. cerevisiae deletion strains, locus YDL134C, strain PPH21, stronger effect = lower value 0.998 | S. cerevisiae deletion strains, locus YDL185W, strain tfp1, stronger effect = lower value 1.01 | S. cerevisiae deletion strains, locus YDL192W, strain arf1, stronger effect = lower value 1 | S. cerevisiae deletion strains, locus YDR101C, strain arx1, stronger effect = lower value 0.995 | [4] 1 | S. cerevisiae deletion strains, locus YDR162C, strain NBP2, stronger effect = lower value 0.997 | S. cerevisiae deletion strains, locus YDR318W, strain mcm21, stronger effect = lower value 1 | S. cerevisiae deletion strains, locus YDR388W, stronger effect = lower value 1 | S. cerevisiae deletion strains, locus YDR502C, strain sam2, stronger effect = lower value 0.999 | [5] 0.999 | S. cerevisiae deletion strains, locus YER110C, stronger effect = lower value 1 | S. cerevisiae deletion strains, locus YER155C, strain BEM2, stronger effect = lower value 0.984 | S. cerevisiae deletion strains, locus YER167W, strain BCK2, stronger effect = lower value 0.998 | S. cerevisiae deletion strains, locus YGL078C, strain dbp3, stronger effect = lower value 1.01 | S. cerevisiae deletion strains, locus YGL086W, strain mad1, stronger effect = lower value 0.998 | S. cerevisiae deletion strains, locus YGL248W, strain PDE1, stronger effect = lower value 1.01 | [6] 0.987 | S. cerevisiae deletion strains, locus YGR135W, strain pre9, stronger effect = lower value 0.994 | [7] 0.988 | S. cerevisiae deletion strains, locus YGR252W, strain gcn5, stronger effect = lower value 0.944 | [8] 0.971 | S. cerevisiae deletion strains, locus YHR079C, strain IRE1 (second series), stronger effect = lower value 1 | S. cerevisiae deletion strains, locus YHR094C, strain hxt1, stronger effect = lower value 1 | S. cerevisiae deletion strains, locus YHR129C, strain ARP1, stronger effect = lower value 0.996 | S. cerevisiae deletion strains, locus YHR200W, strain rpn10, stronger effect = lower value 1 | S. cerevisiae deletion strains, locus YIL066C, strain RNR3, stronger effect = lower value 0.984 | S. cerevisiae deletion strains, locus YIL073C, strain SPO22, stronger effect = lower value 1.03 | S. cerevisiae deletion strains, locus YIL125W, strain kgd1, stronger effect = lower value 0.994 | S. cerevisiae deletion strains, locus YIR030C, strain dcg1, stronger effect = lower value 1.01 | S. cerevisiae deletion strains, locus YJL095W, strain BCK1, stronger effect = lower value 0.962 | S. cerevisiae deletion strains, locus YJL134W, strain LCB3, stronger effect = lower value 1 | S. cerevisiae deletion strains, locus YJL168C, strain set2, stronger effect = lower value 1 | S. cerevisiae deletion strains, locus YJL187C, strain SWE1 (second series), stronger effect = lower value 1.01 | [9] 0.969 | [10] 0.978 | S. cerevisiae deletion strains, locus YKL009W, strain mrt4, stronger effect = lower value 0.987 | S. cerevisiae deletion strains, locus YKL068W, stronger effect = lower value 0.996 | S. cerevisiae deletion strains, locus YKL085W, strain MDH1 (second series), stronger effect = lower value 0.995 | S. cerevisiae deletion strains, locus YKL085W, strain MDH1, stronger effect = lower value 0.995 | [11] 0.998 | S. cerevisiae deletion strains, locus YKR001C, strain vps1, stronger effect = lower value 1.03 | [12] 1.24 | S. cerevisiae deletion strains, locus YLR058C, strain SHM2, stronger effect = lower value 1 | S. cerevisiae deletion strains, locus YLR102C, strain apc9, stronger effect = lower value 1.01 | [13] 1.18 | S. cerevisiae deletion strains, locus YLR268W, strain sec22, stronger effect = lower value 0.992 | S. cerevisiae deletion strains, locus YLR330W, strain CHS5, stronger effect = lower value 1 | S. cerevisiae deletion strains, locus YLR342W, strain FKS1 (second series), stronger effect = lower value 1.01 | S. cerevisiae deletion strains, locus YLR371W, strain rom2, stronger effect = lower value 1.01 | S. cerevisiae deletion strains, locus YLR418C, strain cdc73, stronger effect = lower value 0.929 | S. cerevisiae deletion strains, locus YML016C, strain PPZ1, stronger effect = lower value 0.993 | S. cerevisiae deletion strains, locus YML032C, strain rad52, stronger effect = lower value 1.01 | S. cerevisiae deletion strains, locus YML124C, strain tub3, stronger effect = lower value 1.01 | S. cerevisiae deletion strains, locus YMR078C, strain ctf18, stronger effect = lower value 1.01 | S. cerevisiae deletion strains, locus YMR223W, strain ubp8, stronger effect = lower value 1 | [14] 0.987 | [15] 0.972 | S. cerevisiae deletion strains, locus YNL067W, strain RPL9B, stronger effect = lower value 0.985 | [16] 1 | [17] 1 | S. cerevisiae deletion strains, locus YNL233W, strain BNI4, stronger effect = lower value 1.01 | S. cerevisiae deletion strains, locus YNL250W, strain rad50, stronger effect = lower value 1.01 | S. cerevisiae deletion strains, locus YNL271C, strain bni1, stronger effect = lower value 1.01 | S. cerevisiae deletion strains, locus YNL298W, strain CLA4, stronger effect = lower value 0.997 | S. cerevisiae deletion strains, locus YNL307C, strain MCK1, stronger effect = lower value 0.998 | [18] 0.994 | S. cerevisiae deletion strains, locus YNR052C, strain pop2, stronger effect = lower value 1.02 | S. cerevisiae deletion strains, locus YOL006C, strain TOP1, stronger effect = lower value 0.914 | S. cerevisiae deletion strains, locus YOL012C, strain htz1 0.967 | S. cerevisiae deletion strains, locus YOL147C, strain pex11, stronger effect = lower value 1.01 | S. cerevisiae deletion strains, locus YOR061W, strain CKA2, stronger effect = lower value 0.999 | S. cerevisiae deletion strains, locus YOR069W, strain VPS5, stronger effect = lower value 1 | S. cerevisiae deletion strains, locus YOR136W, strain idh2, stronger effect = lower value 1 | S. cerevisiae deletion strains, locus YOR144C, strain elg1, stronger effect = lower value 1 | S. cerevisiae deletion strains, locus YOR184W, strain ser1, stronger effect = lower value 0.989 | S. cerevisiae deletion strains, locus YOR316C, strain cot1, stronger effect = lower value 1 | [19] 0.937 | [20] 0.99 | S. cerevisiae deletion strains, locus YPR119W, strain clb2, stronger effect = lower value 1 | S. cerevisiae deletion strains, locus YPR141C, strain kar3, stronger effect = lower value 1.01 | S. cerevisiae deletion strains, locus YPR163C, strain tif3, stronger effect = lower value 1 | S. cerevisiae deletion strains, locus YPR167C, strain met16, stronger effect = lower value 0.995 | S. cerevisiae deletion strains, strain wtn01, stronger effect = lower value 0.998 | [21] 0.991

COC(=O)c1c(C)[nH]c(C)c1C(=O)c1ccccc1Cc1ccccc1
inactive: S. cerevisiae deletion strains, locus YAL040C, strain CLN3, stronger effect = lower value 0.995 | S. cerevisiae deletion strains, locus YCL061C, strain MRC1 (second series), stronger effect = lower value 1 | S. cerevisiae deletion strains, locus YDR363W, strain ESC2, stronger effect = lower value 1.02 | S. cerevisiae deletion strains, locus YER002W, strain NOP16, stronger effect = lower value 0.984 | [6] 0.989 | [7] 1.06 | [17] 0.987 | S. cerevisiae deletion strains, locus YNL175C, strain NOP13, stronger effect = lower value 0.986 | S. cerevisiae deletion strains, locus YNL197C, strain WHI3, stronger effect = lower value 0.983 | S. cerevisiae deletion strains, locus YNL224C, strain SQS1, stronger effect = lower value 0.983 | [18] 1.01 | S. cerevisiae deletion strains, locus YOR083W, strain WHI5 (second series), stronger effect = lower value 0.964 | [19] 1.01 | [20] 1

COC(=O)c1c(C)[nH]c(C)c1C(C)=O
inactive: [1] 1.03 | [2] 1.01 | [3] 0.968 | [4] 1.01 | [5] 1.01 | [6] 1.03 | [8] 1.05 | [22] 1.03 | [23] 0.995 | [9] 0.976 | [10] 0.999 | [11] 1.01 | [12] 1.07 | [24] 1 | [25] 1.18 | [13] 1.02 | [26] 1.04 | [27] 1.01 | [14] 1 | [15] 1.03 | [17] 0.994 | [28] 1.01 | [18] 1.01 | [29] 1.04 | [19] 1.05 | [20] 1.08 | [21] 1.01
active: [30] 1.36 [resistant]

Cc1ccc(Oc2ccc(C)cc2)cc1
inactive: [1] 0.993 | [2] 0.999 | [3] 1.01 | [4] 0.999 | [5] 0.976 | [6] 1 | [22] 1.03 | [23] 0.993 | [9] 0.992 | [10] 1.01 | [11] 1 | [12] 0.897 | [24] 0.991 | [25] 0.864 | [13] 0.889 | [26] 1.06 | [27] 1 | [14] 0.969 | [16] 0.995 | [17] 0.999 | [28] 0.96 | [18] 0.993 | [29] 0.962 | [19] 1.02 | [20] 0.936 | [30] 0.912
active: [8] 0.663
